# Laboratory results as given in PubChem BioAssay AID687001 (Broad Institute, 2013).
# Potency and affinity values are given separately. Unmarked numbers belong to inactive results.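 The calls were made as follows: active = signal-lowering compounds whose fitted half-maximal concentration is at or below twice the top tested dose in every run; inconclusive = runs disagree, flat 30 to 70% inhibition, or poor curve fit; inactive = the rest.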
# Molecular target: Protein S100-A4 (Homo sapiens) (UniProt P26447)
# Sequence (P26447 whole entry, looked up): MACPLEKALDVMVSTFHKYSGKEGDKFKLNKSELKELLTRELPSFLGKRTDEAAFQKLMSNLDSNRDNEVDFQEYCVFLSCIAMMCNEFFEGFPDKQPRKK
# Experiment: S100A4-myosin IIA binding inhibitor potency, dose response, biochemical, fluorescence polarization, cherry-picked hits (AID 687001);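 also: 0% = DMSO neutral control wells and -100% = TFP positive control wells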
# Settings: FP, S100A4/TAMRA-myosin IIA peptide binding; series mostly up to 11 µM; activity change, negative = inhibition: at the top concentration
row,Compound,"activity change, negative = inhibition"
1,CCC(=O)N1[C@@H]2c3ccc(-c4ccncc4)c(=O)n3C[C@H]1[C@H](CO)[C@H]2C(=O)NC1Cc2ccccc2C1,0.367%
2,CCOc1cc(/C=C2\CCCc3c2nc2ccccc2c3C(=O)O)ccc1OC,-0.831%
3,CCOC(=O)[C@]12CCC=C1N(Cc1cccc3ccccc13)C(=O)[C@H](CC(=O)N1CCOCC1)C2,-5.12%
4,COc1ccccc1NC(=O)N1CC(=O)N2[C@H](CO)[C@H](c3ccc(-c4ccc(F)cc4)cc3)[C@@H]2C1,6.59%
5,Cc1ccc(S(=O)(=O)N(C)C[C@@H]2OCCCC[C@@H](C)Oc3ccc(NS(C)(=O)=O)cc3C(=O)N([C@@H](C)CO)C[C@@H]2C)cc1,0.697%
6,COc1ccc(C(=O)N(C)C2(C)CCS(=O)(=O)C2)cc1OC (centres undefined),10.1%
7,Cc1cc(Br)ccc1NC(=S)NC1CCCC1,0.376%
8,Cc1noc(C)c1NC(=O)N(C)C[C@H]1Oc2c(NC(=O)CCCCCC(=O)Nc3ccccc3N)cccc2C(=O)N([C@@H](C)CO)C[C@H]1C,7.49%
9,CCOc1ccc(OCCC(=O)N(CC(=O)Nc2ccccc2C(F)(F)F)Cc2ccco2)cc1,2.4%
10,C[C@@H]1CCCCO[C@@H](CN(C)S(=O)(=O)c2cn(C)cn2)[C@@H](C)CN([C@H](C)CO)C(=O)c2cc(NS(=O)(=O)c3ccc(Cl)cc3)ccc2O1,5.4%
11,CCCNC(=O)N1CC(=O)N2[C@H](CO)[C@@H](c3ccc(-c4ccc(F)cc4)cc3)[C@H]2C1,8.48%
12,O=C(Nc1ccccc1F)N1C[C@@H]2[C@H](c3ccccc31)[C@@H](CO)N2C(=O)C1CCCC1,2.82%
13,Cc1nn(-c2ccc(N3CCOCC3)nn2)c(C)c1CCC(=O)N1CCN(C)CC1,-0.085%
14,O=C(Cn1cc(COc2ccc3ccc(=O)oc3c2)nn1)c1ccc(O)cc1,-1.67%
15,O=C(Nc1ccc2ccccc2c1)c1ccccc1Cl,0.242%
16,O=C1CC(c2ccccc2)NN1 (centres undefined),-3.19%
17,O=C(Nc1nnc([C@H]2C[C@H](O)[C@@H](CO)O2)s1)c1cccc(Oc2ccccc2)c1,8.33%
18,O=C1CC(C(=O)N2CCN(c3ccccn3)CC2)CN1Cc1ccccc1Cl (centres undefined),-1.18%
19,CC(C)CC(=O)Nc1c2c(nn1-c1ccc(F)cc1)CS(=O)C2 (centres undefined),1.47%
20,COc1ccc(NC(=O)N(C)C[C@H]2OCCCC[C@@H](C)Oc3ccc(NC(=O)NC4CCCCC4)cc3C(=O)N([C@H](C)CO)C[C@@H]2C)cc1,9.67% [at 10 µM]

row,Compound,"activity change, negative = inhibition"
1,O=C(NCCC1=CCCCC1)c1ccc(Cl)c(S(=O)(=O)N2CCCCC2)c1,-0.676%
2,CNC[C@H]1OCCCC[C@@H](C)Oc2ccc(NC(=O)C3CCCCC3)cc2C(=O)N([C@@H](C)CO)C[C@@H]1C,11.4%
3,COc1ccc(NC(=O)c2ccccc2OCc2c(C)noc2C)cc1OC,2.52%
4,COc1ccc(NC(=O)CN(C)C(=O)C2CC(=O)N(c3ccc4c(c3)OCCO4)C2)cc1 (centres undefined),4.61%
5,O=C(COC(=O)Cc1ccc(F)cc1)Nc1ccc2[nH]c(=O)[nH]c2c1,0.302%
6,CCCN1CCCCC(NC(=O)c2c(F)cccc2F)C1=O (centres undefined),0.997%
7,CC1(C)Cc2cccc(OCC(=O)N3CCN(c4cccc(C(F)(F)F)c4)CC3)c2O1,-1.22%
8,COc1ccccc1C(=O)NC(=O)COC(=O)c1ncc(Cl)c(Cl)c1Cl,12.5%
9,Cc1cc(C)nc(NC(=O)CCN2C(=O)c3ccccc3S2(=O)=O)n1,-0.83%
10,CS(=O)(=O)N(CCc1ccccc1)CC(=O)N1CCCCCC1,-5.34%
11,COc1ccc(N2CCN(C(=O)[C@H](C)N3C(=O)C4CC=CCC4C3=O)CC2)cc1 (some centres undefined),0.726%
12,CC=Cc1ccc2n(c1=O)C[C@@H]1N[C@H]2[C@H](C(=O)NC2CCCCC2)[C@H]1CO (mixture of isomers),-2.91%
13,COc1ccc(OC)c(NC(=O)CSc2nnc(CNC(=O)c3cc(OC)c(OC)c(OC)c3)o2)c1,-5.15%
14,O=C(c1ccccc1)c1ccc(C(=O)N2CCN(c3ccccc3O)CC2)cc1,-2.23%
15,O=C(Cc1ccc(Br)cc1)N/N=C/c1cccnc1,-3.2%
16,O=C(NCCOc1ccccc1)C1CCC(=O)N(CCCN2CCOCC2)C1 (centres undefined),-3.56%
17,O=C1CNC[C@H]2[C@@H](c3ccc(C#CC4CCCC4)cc3)[C@@H](CO)N12,23.8%
18,CSc1ccccc1OCc1cc(C(=O)NCCN2CCCc3ccccc32)no1,29.8%
19,COc1cccc(NC(=O)CN(C)C(=O)c2ccc(N3CCCCC3)c([N+](=O)[O-])c2)c1,2.43%
